Source: PubChem BioAssay
The list is not random: actives were taken first. Their share in the collection is about 2.2%.
pCIP destab = p/CIP protein destabilization | AID 1984 | Q05BA5 | F442A p/CIP-EGFP cells, EGFP fluorescence, 16 h | 0.01% of 290,000 active | decrease of EGFP signal, % at 10 µM;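 active = EGFP signal decrease of at least 30% at 10 µM or well 3 SD below plate mean, unless failing retest; inactive = the rest, including hits failing retest or dose response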
PvdQ inh = blocks Pseudomonas aeruginosa PvdQ acylase activity | purified PvdQ acylase, fluorescence plate reader | inhibition, % at 10 µM | 0.063% of 340,000 active; in the data active = inhibition above about 30%, passing the limit was not always enough; inconclusive = no clear call, values can overlap the other calls;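 also: 0% = vehicle neutral wells and 100% = reference inhibitor wells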
SUMO Mot1 rescue = inhibitors of SUMOylation pathway: yeast Mot1-301 growth rescue; S. cerevisiae Mot1-301 growth rescue, ATP luminescence, 38.5C; percent above DMSO median, 100 means doubled; growth rescue, % at 18.8 µM; 1% of 320,000 active; AID 2716;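 active = every valid replicate shows activation above 250% relative to neutral control wells; inactive = the rest, any valid replicate at or below 250%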;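 also: OY570 slx delta 5 strain wells were the positive control but not used for scaling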
JMJD2C inh = human JMJD2C demethylase inhibition; 0.069% of 330,000 active; inhibition, % at 2.35 µM; GST-JMJD2C(1-420) H3K9me3 demethylation, DELFIA europium;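 active = more than half of a compound's replicate wells show inhibition beyond 50%, single wells judged on their own value; inconclusive = some, but no more than half, of replicates pass 50% inhibition; inactive = no replicate passes 50% inhibition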;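 also: signal counts dimethyl H3K9 product captured on neutravidin plate; 0% = median of DMSO wells and 100% = 0.3 times that DMSO median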
Target sequence (Q9H3R0 1-420 limits assumed): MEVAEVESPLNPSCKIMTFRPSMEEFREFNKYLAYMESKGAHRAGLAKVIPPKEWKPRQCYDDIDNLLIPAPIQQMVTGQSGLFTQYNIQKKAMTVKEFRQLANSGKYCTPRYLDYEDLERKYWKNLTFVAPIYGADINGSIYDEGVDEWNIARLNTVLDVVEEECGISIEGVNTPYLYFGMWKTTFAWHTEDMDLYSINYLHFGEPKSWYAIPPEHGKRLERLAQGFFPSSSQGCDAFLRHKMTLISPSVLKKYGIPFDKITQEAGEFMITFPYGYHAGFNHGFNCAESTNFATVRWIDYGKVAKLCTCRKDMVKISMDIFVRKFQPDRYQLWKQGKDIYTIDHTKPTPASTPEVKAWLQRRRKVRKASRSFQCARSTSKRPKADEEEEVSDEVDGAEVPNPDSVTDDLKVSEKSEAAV
HDAC3 inhib = human HDAC3 inhibition; O15379; recombinant HDAC3, fluorogenic peptide/trypsin coupled, fluorescence; inhibition, % at 8.3 µM; 0.15% of 320,000 active; AID 2718; in the data active = inhibition above about 26%, passing the limit was not always enough; inconclusive = no clear call, values can overlap the other calls
PHOSPHO1 inh = inhibitors of human PHOSPHO1 phosphatase; AID 1565; recombinant PHOSPHO1, absorbance phosphatase assay; inhibition, % at 13.3 µM; 1.1% of 290,000 active; Q8TCT1; in the data active = inhibition above about 60%
Target sequence (Q8TCT1 whole entry, looked up): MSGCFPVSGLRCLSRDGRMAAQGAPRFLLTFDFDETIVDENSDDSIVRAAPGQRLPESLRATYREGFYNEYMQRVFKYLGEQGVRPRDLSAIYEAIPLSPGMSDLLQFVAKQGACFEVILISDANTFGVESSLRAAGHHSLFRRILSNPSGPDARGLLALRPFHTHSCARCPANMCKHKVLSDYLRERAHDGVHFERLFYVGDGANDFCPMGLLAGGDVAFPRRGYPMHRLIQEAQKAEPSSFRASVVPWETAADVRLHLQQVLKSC
* hit, by the source's call; ? = inconclusive; / = no result given.

SMILES | pCIP destab | PvdQ inh | SUMO Mot1 rescue | JMJD2C inh | HDAC3 inhib | PHOSPHO1 inh
Cc1cccc(-n2c(CNC(=O)c3ccc(S(=O)(=O)N4CCCC4)cc3)n[nH]c2=S)c1 | -1.7 | -8.0 | 47.9 | -20.7 | -2.6 | 80.3*
COc1ccccc1CNC(=O)Cn1cccc1C(=O)c1ccccc1C | -4.9 | -14.7 | -4.8 | 2.8 | 2.7 | 75.4*
Nn1c(=O)c2ccccc2n2c(SCc3ccc(C(F)(F)F)cc3)nnc12 | 1.7 | -10.1 | -4.1 | 6.0 | 1.3 | 90.4*
S=c1[nH]nc(-c2ccccc2)n1Cc1ccccc1 | -8.0 | -10.4 | -19.7 | -4.1 | 0.2 | 104.8*
CCOC(=O)CC(NC(C)=O)c1ccc([N+](=O)[O-])cc1 (centres undefined) | 1.5 | -11.5 | -4.1 | -1.6 | -2.8 | -1.5
Cn1c(NN)nc2sc3c(c2c1=O)CC(C)(C)OC3 | -4.6 | -2.3 | -1.1 | -11.1 | 1.8 | -26.0
Cc1cc(C(F)F)n2ncc(C(=O)NCCc3ccccc3Cl)c2n1 | -1.5 | -1.1 | 177.5 | 6.5 | -6.9 | 9.5
Cc1cc(C(=O)CSc2nnc(Cc3ccccc3)o2)c(C)n1Cc1ccc2c(c1)OCO2 | 11.2 | -9.8 | 7.0 | -23.8 | -8.0 | 9.7
COC(=O)CSc1nc2nc(C)c(Br)cc2[nH]1 | 4.1 | -16.1 | -5.9 | -5.7 | 5.3 | 73.3*
CCc1c(C2(O)CCCCC2)[nH]c2cc(C(F)(F)F)ccc12 | -1.8 | -13.9 | 325.0* | -3.6 | ? | -29.9
CCCCCSc1nnc(-c2cc(Br)ccc2N)c(=O)[nH]1 | -9.3 | 4.0 | 31.0 | -5.4 | 1.1 | 95.3*
CCOc1ccc2nc(SC3CC(=O)N(c4ccc(C)cc4)C3=O)sc2c1 (centres undefined) | -5.6 | 2.6 | 549.7 | ? | -1.2 | 84.3*
Cc1cccc(C)c1NC(=S)N(CCN(C)C)C(C)c1ccccn1 (centres undefined) | -9.5 | -1.3 | 7.9 | 11.7 | 2.6 | -15.4
COC(=O)C1=C(C(=O)OC)SC(=C2C(=S)C(C)(C)N(C(=O)C(C)C)c3ccccc32)S1 | 8.5 | -8.4 | 516.7 | 35.1 | -3.0 | 80.4*
CC(C)CN1C(=O)C(=O)N(CC(=O)c2ccc3c(c2)OCO3)C1=O | / | 9.2 | 277.0 | 0.5 | / | /
CCCCOc1ccc(Cc2n[nH]c(=S)n2N)cc1 | -15.8 | -10.5 | -3.9 | -1.2 | 1.2 | 78.9*
CC1CCCCN1CCCNC(=O)CN1C(=O)c2cccnc2Oc2ccc(Cl)cc21 (centres undefined) | -2.5 | -4.7 | 0.4 | -5.8 | -3.5 | 8.9
CC(C)CC(=O)/C=C/n1c(=S)oc2ccccc21 | 1.6 | -3.8 | 24.5 | 10.0 | 3.3 | 0.7
O=C(/C=C/c1ccc(Br)o1)OCc1ccccc1 | -2.1 | -5.3 | 305.3* | 8.6 | -6.2 | 15.5
COC(=O)C1=C(C(=O)OC)SC(=C2C(=S)C(C)(C)N(C(=O)C3CC3)c3ccccc32)S1 | 1.2 | -4.4 | -5.7 | -8.2 | 5.1 | 78.7*
CN(C)CC1(C)Cc2ccsc2C1O (centres undefined) | / | -8.1 | / | / | / | /
O=C(O)c1ccc(C2(c3ccc(C(=O)O)cc3)OC(=O)c3ccccc32)cc1 | -7.9 | -9.6 | 11.5 | -2.3 | 5.7 | 14.9
CN(C)S(=O)(=O)c1ccc(C(=O)Oc2cc(=O)[nH]c3ccccc23)cc1 | -2.4 | -1.5 | 465.1* | -17.6 | 2.3 | 25.8
COc1ccccc1C(=O)NCC(=O)NC(C)CCc1ccccc1 (centres undefined) | -12.2 | -10.0 | 339.6* | -1.4 | 1.7 | 35.2
O=C1CCn2nc(-c3ccc(Cl)cc3)cc2N1 | 3.3 | -16.8 | 604.8* | -20.5 | 2.4 | -6.2
SMILES | pCIP destab | PvdQ inh | SUMO Mot1 rescue | JMJD2C inh | HDAC3 inhib | PHOSPHO1 inh
CC(C)n1c(=S)[nH]c2ccccc21 | -0.4 | -5.6 | -17.3 | -0.3 | 2.0 | 83.7*
CNC(=S)NNC(=O)c1sccc1OCc1ccc(C)cc1 | 11.9 | -12.6 | -13.5 | -0.8 | -8.6 | 74.0*
Cc1c(Nc2ccc(C=O)cc2)c(=O)n(-c2ccccc2)n1C | -2.1 | 9.4 | 16.2 | -27.3 | 7.9 | 44.0
Cc1cccc(C)c1NC(=O)CN(C)CC(=O)Nc1cc(Cl)ccc1C#N | 5.7 | -8.1 | 2.7 | 0.1 | -1.7 | 18.3
CC(/C=C(\NC(=O)c1ccccc1)C(=O)N=Nc1c(O)[nH]c2ccc(C)cc12)=C\c1ccccc1 | -9.0 | -6.5 | 73.0 | 0.9 | -10.3 | 91.1*
NS(=O)(=O)c1ccc(CCNC(=O)c2ccc(Cl)s2)cc1 | -1.4 | -3.5 | 0.4 | 1.3 | 7.4 | -5.1
O=C(NC(=O)c1ccccc1)Nc1ccccn1 | -13.6 | -3.2 | -21.9 | 3.4 | 2.2 | 67.6*
CCOC(=O)N1CCN(C(=O)COc2ccc(S(=O)(=O)NCC(C)C)cc2C)CC1 | -18.7 | -15.6 | -12.0 | -6.3 | 9.3 | 7.8
Cn1c(SCC(=O)Nc2cc(=O)n(C)c(=O)n2C)nnc1C12CC3CC(CC(C3)C1)C2 | -2.7 | / | / | / | / | 61.0*
Cc1ccc(CSc2nc3c(c(=O)[nH]c(=O)n3C)n2CCC(C)C)cc1 | 3.5 | 5.2 | 318.5 | 1.1 | -4.7 | -13.3
Cc1cccc(N2CCN(C(=O)CCN3C(=S)NC(C)(C)CC3C)CC2)c1C (centres undefined) | 3.8 | -9.8 | 614.2* | -2.1 | -2.5 | 0.6
COc1ccc(OC)c(Nc2nc(-c3sc(C)nc3C)cs2)c1 | 5.1 | -14.9 | 1.2 | -2.3 | 1.4 | 25.2
Cc1c(Cl)cccc1NC(=O)CCNC(=O)N1CC(=O)Nc2ccccc21 | -23.2 | -4.3 | -18.5 | -6.1 | 3.6 | 7.9
NC(=O)CSc1nnc(COc2ccccc2)n1C1CCCCC1 | -6.5 | -14.5 | / | / | / | 20.0
O=C(O)c1cc(-c2ccc(/C=C3\NC(=O)N(c4ccccc4)C3=O)o2)ccc1Cl | -3.8 | -6.5 | 4.6 | 7.5 | -1.2 | 66.8*
CCn1c(N)c(C(=O)N2CCOCC2)sc1=S | -7.3 | -19.0 | -2.3 | -0.3 | -2.5 | 68.7*
Cc1ccc(NC(=O)CCNS(=O)(=O)c2ccc3c(c2)CCC(=O)N3)cc1F | -5.1 | 8.4 | -7.2 | 39.0 | 1.6 | 70.2*
CCOc1ccccc1NC(=O)CN1C(=O)CSC(C)C1=O (centres undefined) | 5.6 | -13.0 | 0.9 | 4.0 | / | 64.7*
CCCCNS(=O)(=O)c1ccc2nc(SCC(=O)c3ccc(C#N)cc3)[nH]c2c1 | -10.8 | -6.6 | / | 4.0 | 2.9 | 99.0*
Cc1ccc(NC(=O)Cn2c(=S)[nH]c3ccccc32)cc1 | 16.0 | -18.1 | -0.4 | -6.7 | -1.2 | 62.2*
C#CCSc1nnc(-c2ccc(OC)cc2)o1 | 5.4 | 4.6 | -2.4 | 11.5 | 7.0 | 68.6*
Cc1nc(NCC2CCCO2)c2nnn(Cc3c(F)cccc3Cl)c2n1 (centres undefined) | 2.0 | -11.0 | 22.1 | 4.0 | / | 24.5
CC1CCN(CCCNC(=O)c2ccc(N3CCCC3=O)cc2)CC1 | 0.4 | -13.8 | 1.3 | -2.4 | 1.4 | 63.6*
Cc1cc(C)n(-c2nc(NCCCO)c3c4c(sc3n2)CCCC4)n1 | -18.2 | -15.0 | -10.7 | 10.8 | -8.7 | -3.5
CCOCCCNc1nc(C)nc2c1nnn2Cc1c(F)cccc1Cl | -2.2 | -7.0 | -4.0 | -7.0 | -5.2 | 64.7*
Cc1cc(C)nc(/N=C(\NC(=O)C(C)(C)C)Nc2ccc(F)cc2)n1 | 1.4 | -11.5 | -14.2 | -2.7 | -0.6 | -4.5
COCCNC(=O)CNC(=S)N(CCCN1CCOCC1)Cc1cccs1 | 0.3 | -1.0 | 3.1 | 7.8 | -1.0 | -2.8
